GLP-1R agonist: GLP-1 receptor (human) agonism; HEK293 GLP-1R CRE-luciferase, luminescence, 4-6 h; cells express a hypersensitive GLP-1R form; 380,000 compounds, 0.007% hits; Potency, µM (highest dose often 45.6 µM), inactives show top-dose activation, hits mostly activators; note: potency is the fitted concentration of half-maximal effect; % of control where 0% means no effect
GLP-1R inv ag: GLP-1 receptor (human) inverse agonism; P43220; HEK293 GLP-1R CRE-luciferase, luminescence, 24 h; GLP-1R form is constitutively active; Potency, µM (highest dose often 38.3 µM), for the others: at the top dose activity change, negative = inhibition, most hits filed as inhibitors; 410,000 compounds, 1.6% hits; AID 624417; note: potency is the fitted concentration of half-maximal effect; % is set by controls: 0 for no effect and ±100 for the full control effect; nearly all actives have a fitted effect of over 55% in size
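Inverse agonism was detected as reduced cAMP-driven luciferase luminescence after 24 h compound treatment. The cells were HEK293 clones expressing constitutively active human GLP-1R with the reporter. Reporter-only and GPR119 cell lines served as counterscreen controls.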
TrxR1 substrate: is turned over as a substrate by rat TrxR1; 390,000 compounds, 0.01% hits; O89049; Potency, µM (titrated, usually from 114 µM), for the others: top-dose activity change, negative = substrate turnover; purified TrxR1 substrate turnover, NADPH consumption readout; note: potency is the fitted concentration of half-maximal effect; % is set by controls: 0 for no effect and ±100 for the full control effect; nearly all actives have a fitted effect of over 50% in size
Target sequence (O89049 whole entry, looked up): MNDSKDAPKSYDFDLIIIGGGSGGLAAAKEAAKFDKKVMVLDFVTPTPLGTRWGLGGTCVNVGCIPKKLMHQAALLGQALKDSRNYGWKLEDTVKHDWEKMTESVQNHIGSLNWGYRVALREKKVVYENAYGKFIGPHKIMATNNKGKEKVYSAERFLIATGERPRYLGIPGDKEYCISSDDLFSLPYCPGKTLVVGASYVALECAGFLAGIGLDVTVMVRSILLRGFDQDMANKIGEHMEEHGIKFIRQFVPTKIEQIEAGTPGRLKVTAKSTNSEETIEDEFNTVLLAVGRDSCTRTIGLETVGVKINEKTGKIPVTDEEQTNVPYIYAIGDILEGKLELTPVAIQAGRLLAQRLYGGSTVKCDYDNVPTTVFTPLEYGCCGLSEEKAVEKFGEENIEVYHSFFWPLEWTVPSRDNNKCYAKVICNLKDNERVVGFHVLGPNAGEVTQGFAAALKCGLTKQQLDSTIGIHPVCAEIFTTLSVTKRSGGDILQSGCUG
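Rat TrxR1, dispensed at 90 nM, was prereduced with 400 uM NADPH (final) for 5 min at ~22 deg C, then incubated with compound 15 min before 400 uM selenite. A first-read NADPH fluorescence drop versus no-compound background flagged substrates.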
HEK293 tox: cytotoxicity counter-screen for GLP-1 receptor inverse agonists; Potency, µM (highest dose often 38.3 µM), without a hit: at the highest dose activity change, negative = inhibition, most hits filed as inhibitors; AID 624418; HEK293 cAMP-luciferase reporter cells, luminescence, 24 h; 410,000 compounds, 0.13% hits;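 note: loss of luciferase light is scored as toxicity; potency is the fitted concentration of half-maximal effect; % is set by controls: 0 for no effect and ±100 for the full control effect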
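Step one: seed cells (200 cells/uL, DMEM with 10% Nu serum, 1% pen-strep). Step two: 12-hour incubation at 37 deg C. Step three: pin 23 nL compound, incubate 24 hr. Step four: add luciferase reagent, read luminescence 12 min later.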
TrxR1 inh: inhibitors of rat thioredoxin reductase 1; O89049; recombinant rTrxR1, NADPH fluorescence consumption, selenite substrate; Potency, µM (highest dose often 114 µM), for inactives: at the highest dose activity change, negative = inhibition, usual class: inhibitors; 390,000 compounds, 1% hits; AID 588453; note: potency is the fitted concentration of half-maximal effect; % is set by controls: 0 for no effect and ±100 for the full control effect; nearly all actives have a fitted effect of over 65% in size
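Rat TrxR1 (90 nM in the dispensed reagent) was pre-reduced with 400 uM NADPH for 5 min at room temperature, then incubated with compound for 15 min. After 400 uM selenite was added, NADPH fluorescence (Ex 340/Em 450 nm) was followed for 8 min.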
IDH1 R132H inh: blocks human mutant IDH1 R132H enzyme. IDH1-R132H enzyme, NADPH consumption, diaphorase/resazurin fluorescence. Potency, µM (doses to about 76.6 µM), without a hit: at the top dose activity change, negative = inhibition, usual class: inhibitors. 390,000 compounds, 0.093% hits; note: potency is the fitted concentration of half-maximal effect; % is set by controls: 0 for no effect and ±100 for the full control effect; nearly all actives have a fitted effect of over 65% in size
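IDH1-R132H (0.5 ug/mL) preincubated 30 min with compound, then NADPH (0.016 mM) and alpha-KG (2 mM) added; 80 min at RT, pH 7.5. Remaining NADPH coupled via diaphorase/resazurin to fluorescence (540/590 nm); concentration-response curves normalized to no-enzyme control.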
Resorufin autofl: counter-screen for mutant IDH1 inhibitors: fluorescence interference; shares compounds with IDH1 R132H inh; Resorufin detection reagent fluorescence interference, cell-free; inhibition of signal, % at 51.2 µM; 750 tested, under 10 active; AID 623980;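 note: 0% = wells with normal resorufin and full inhibition = wells lacking resorufin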
WT IDH1 inh: wild-type IDH1 (human) inhibition counterscreen; shares compounds with IDH1 R132H inh; WT IDH1 enzyme, NADPH diaphorase/resazurin fluorescence; Potency, µM (doses to about 115 µM), without a hit: top-dose activity change, negative = inhibition, most hits filed as inhibitors; 750 compounds, 9% hits; AID 623995;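 note: potency is the fitted concentration of half-maximal effect; 0% = full WT IDH1 enzyme control and full inhibition = no enzyme wells; nearly all actives have a fitted effect of over 55% in size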
mIDH1 confirm: inhibits human mutant IDH1 enzyme in cherrypick confirmation. AID 624002. IDH1 R132H enzyme, NADPH diaphorase/resazurin fluorescence. Potency, µM (series often up to 76.6 µM), inactives show top-dose activity change, negative = inhibition, most hits filed as inhibitors. 750 compounds, 83% hits. shares compounds with IDH1 R132H inh; note: potency is the fitted concentration of half-maximal effect; nearly all actives have a fitted effect of over 50% in size
* marks the source's active call; other numbers are inactive results; [ ] = dose if it differs, or a comment. Compounds with a hit are over-represented: about 2.7% of the library has one in this group of screens. Calls come from the whole dose curve; as a rule, active = well fitted curve in the direction sought with a large enough effect; inconclusive = small, poorly fitted or top-dose-only effect, or another doubt; inactive = no such curve, though single readings can be large; an effect the other way counts as inactive or inconclusive.

Results for CC(=O)c1cc(-c2ccccc2)n(CCC(=O)Nc2ccc(C(C)C)cc2)c1C ?
GLP-1R inv ag: inconclusive; TrxR1 substrate: -12%[57.1 µM]; HEK293 tox: -21%; TrxR1 inh: -32%[57.1 µM]; IDH1 R132H inh: 12%

Results for Cc1ccc(CSC2=Nc3ccccc3C3=NC(CCC(=O)NCCc4ccccc4)C(=O)N23)cc1 (stereo unspecified) ?
GLP-1R inv ag: -23%; TrxR1 substrate: 7%[57.1 µM]; HEK293 tox: 0%; TrxR1 inh: 10%[57.1 µM]; IDH1 R132H inh: inconclusive; Resorufin autofl: 1; WT IDH1 inh: 4%; mIDH1 confirm: -9%

Results for N#CC1=C(N)C(C#N)(C#N)C(c2ccncc2)C2CN(C(=O)OCc3ccccc3)CC=C12 (stereo unspecified) ?
GLP-1R agonist: -5%; GLP-1R inv ag: 60%; TrxR1 substrate: 7%; HEK293 tox: 11%; TrxR1 inh: -35%; IDH1 R132H inh: 46µM*; Resorufin autofl: -9; WT IDH1 inh: 29%; mIDH1 confirm: 45µM*

What do the screens show for `C#CC(=O)N(c1cc(OC)ccc1OC)C(C(=O)NC1CCCC1)c1cccs1` (stereo unspecified)?
GLP-1R agonist: -42%; GLP-1R inv ag: 7.9µM*; TrxR1 substrate: -2%; HEK293 tox: 5µM*; TrxR1 inh: 1µM*; IDH1 R132H inh: inconclusive; Resorufin autofl: -7; WT IDH1 inh: 11%; mIDH1 confirm: 45µM*

Results for CCC(=O)N1CCc2cc(S(=O)(=O)NC(Cc3ccccc3)C(=O)Nc3ccc(C)cc3)ccc21 (stereo unspecified) ?
GLP-1R inv ag: -11%; TrxR1 substrate: -1%; HEK293 tox: 5%; TrxR1 inh: 6%; IDH1 R132H inh: 2%

How did C/C(=N\NC(=O)C(c1ccccc1)c1ccccc1)c1ccc(O)cc1 do in these assays?
GLP-1R agonist: -6%; GLP-1R inv ag: -25%; TrxR1 substrate: -9%; HEK293 tox: 7%; TrxR1 inh: 4%; IDH1 R132H inh: 0%

How did CC(=O)Oc1ccc(C(=O)[C@H]2[C@H]3C(=O)N(c4ccc(C)cc4)C(=O)[C@H]3[C@@H]3C=CC=NN32)cc1 do in these assays?
GLP-1R agonist: -4%; GLP-1R inv ag: 5%; TrxR1 substrate: -10%; HEK293 tox: -8%; TrxR1 inh: inconclusive; IDH1 R132H inh: -29%

Results for CCOC(=O)c1ccc(N2C(=O)c3n[nH]c(-c4ccco4)c3C2c2ccc(OC)cc2OC)cc1 (stereo unspecified) ?
GLP-1R agonist: -3%; GLP-1R inv ag: inconclusive; TrxR1 substrate: -9%; HEK293 tox: -30%; TrxR1 inh: -3%; IDH1 R132H inh: inconclusive; Resorufin autofl: 1; WT IDH1 inh: -1%; mIDH1 confirm: inconclusive

Results for O=c1cnn(Cc2ccc(Cl)c(Cl)c2)c2ccccc12 ?
GLP-1R agonist: 15%; GLP-1R inv ag: inconclusive; TrxR1 substrate: 2%; HEK293 tox: inconclusive; TrxR1 inh: 6%; IDH1 R132H inh: -8%

Results for Cc1ccc(CNc2ncnc3c2c(-c2ccccc2)cn3-c2ccccc2)cc1 ?
GLP-1R inv ag: inconclusive; TrxR1 substrate: 4%[57.1 µM]; HEK293 tox: 2%; TrxR1 inh: 25%[57.1 µM]; IDH1 R132H inh: 5%

How did Cc1cc(NC(=O)CCC(=O)N(c2cccnc2)C(C(=O)NC2CCCC2)c2ccccc2)no1 (stereo unspecified) do in these assays?
GLP-1R agonist: -4%; GLP-1R inv ag: 0%; TrxR1 substrate: -5%; HEK293 tox: -2%; TrxR1 inh: -2%; IDH1 R132H inh: inconclusive; Resorufin autofl: 3; WT IDH1 inh: 7%; mIDH1 confirm: inconclusive

What do the screens show for `Cc1ccc(Nc2cc(C)c(C#N)c3nc4ccccc4n23)c(C)c1`?
GLP-1R agonist: 0%; GLP-1R inv ag: 13%; TrxR1 substrate: 9%; HEK293 tox: 2%; TrxR1 inh: inconclusive; IDH1 R132H inh: 40µM*; Resorufin autofl: 1; WT IDH1 inh: -2%; mIDH1 confirm: 14µM*

How did O=S(=O)(c1ccc(NC(=S)N/N=C/c2cccc(Oc3ccccc3)c2)cc1)N1CCOCC1 do in these assays?
GLP-1R agonist: 1%; GLP-1R inv ag: 2%; TrxR1 substrate: 1%[57.1 µM]; HEK293 tox: -21%; TrxR1 inh: -16%[57.1 µM]; IDH1 R132H inh: inconclusive; Resorufin autofl: 2; WT IDH1 inh: 4%; mIDH1 confirm: inconclusive

What do the screens show for `COc1ccc(CN(C(=O)Cc2c[nH]c3ccccc23)C(C(=O)NC2CCCCC2)c2ccc(C)o2)cc1` (stereo unspecified)?
GLP-1R agonist: -6%; GLP-1R inv ag: inconclusive; TrxR1 substrate: 1%; HEK293 tox: -25%; TrxR1 inh: 9%; IDH1 R132H inh: -17%

How did CCNC(=O)NC(=O)C(C)OC(=O)c1oc2ccccc2c1CSC1CCCCC1 (stereo unspecified) do in these assays?
GLP-1R agonist: -5%; GLP-1R inv ag: 0%; TrxR1 substrate: -1%; HEK293 tox: -2%; TrxR1 inh: 5%; IDH1 R132H inh: inconclusive; Resorufin autofl: -1; WT IDH1 inh: 0%; mIDH1 confirm: 32µM*

What do the screens show for `CSc1ccc(C2Nc3cccc4cccc(c34)N2)cc1`?
GLP-1R agonist: 10%; GLP-1R inv ag: 10%; TrxR1 substrate: -8%; HEK293 tox: -21%; TrxR1 inh: inconclusive; IDH1 R132H inh: 13%

How did COc1ccc(Nc2c3c(nc4ccc(NC(=O)/C=C/c5cc(OC)c(OC)c(OC)c5)cc24)CCCC3)cc1OC do in these assays?
GLP-1R inv ag: inconclusive; TrxR1 substrate: -4%; HEK293 tox: inconclusive; TrxR1 inh: 6%; IDH1 R132H inh: inconclusive; Resorufin autofl: -6; WT IDH1 inh: 7%; mIDH1 confirm: inconclusive

Source: PubChem BioAssay (National Center for Advancing Translational Sciences (NCATS))
